HSV augment – HSV replication enhancement; HSV replication augmentation in cells, fold increase; maximum fold increase; 220,000 tested, 0.005% active; AID 1956; in the data active means maximum fold increase above about 1.5; inconclusive means no clear call, values can overlap the other calls; tested in PC3 cells
Insulin prom inh – TRM-6 insulin promoter activity inhibition; inhibition, % at 2 µM; 130,000 tested, 0.9% active; AID 1273; TRM-6 cells (human fetal islet line), insulin promoter-eGFP reporter, imaging; reporter expression induced with tamoxifen;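 active means inhibition above the mean plus 3 SD, with well images judged a real hit on visual review, cut at about 60% in these data, passing the limit was not always enough; inconclusive means inhibition over the cutoff but images rejected on review; inactive means inhibition not above the cutoff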
Ins promoter up – MIN6 insulin promoter up-regulation | MIN6 insulin promoter-GFP reporter, high-content imaging; active compounds read high | z-score at 5 µM | 190,000 tested, 0.3% active;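 active means z-score above 3 at 5 µM with at least 500 cells counted in the well; inconclusive means wells under 500 cells, flagged as cytotoxic or low count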
Efa HMGR inh – inhibitors of class II HMG-CoA reductase from Enterococcus faecalis; purified E. faecalis HMGR, NADPH absorbance 340 nm kinetic; inhibition, % at 10 µM; 190,000 tested, 0.41% active; AID 1066;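 active means inhibition above a set limit, the median over all tested compounds plus 3 SD, cut at about 9.5% in these data; inconclusive means no clear call, values can overlap the other calls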;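 further: enzyme runs in reverse so mevalonate oxidation gives rising NADPH absorbance; 0% = complete reaction with DMSO and 100% = background rate lacking mevalonate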
Starred values were filed as active, the others as inactive; i = inactive; u = inconclusive; x = not tested or not shown. A selection: hits, their analogues and other compounds. The true share with any hit is near 1.1%.

SMILES | HSV augment | Insulin prom inh | Ins promoter up | Efa HMGR inh
COc1cccc(-c2csc3nc[nH]c(=O)c23)c1 | i | 89* | 1.3 | -8
O=C(c1cc(Cl)cc(Cl)c1)N1CCOCC1 | i | 87* | -0.07 | 4
COc1ccc(OC)c(CC(NC(C)=O)C(=O)NC2CCN(c3cc(C)nc4ncnn34)CC2)c1 (centres undefined) | i | x | -0.94 | 9.7*
C=C(C)C1CC=C(C)/C(=N/NC(=O)c2ccc(NC(=O)CC)cc2)C1 (centres undefined) | i | -35 | 0.81 | -4
Cc1ccc([N+](=O)[O-])cc1N(CC(=O)Nc1ccc(S(=O)(=O)Nc2cccc(C(F)(F)F)c2)cc1)S(C)(=O)=O | i | 39 | x | 0
Cc1nc(COc2ccccc2Cl)sc1-c1ccnc(N)n1 | i | x | -0.05 | x
Cc1ccc(N(CC(=O)O)S(C)(=O)=O)cc1 | i | x | 0.71 | 3
CC(C)C(=O)Nc1nc2c(c(=O)[nH]1)CCCC2 | x | 21 | 0.21 | 3
Cc1cc(SCCOc2ccccc2)nc(N)n1 | i | 49 | 3.1* | -3
Cc1ccc(NC(=O)CC(O)(C(F)(F)F)C(F)(F)F)cc1 | i | 77* | -0.26 | -7
CSc1cccc(CN2CCN(Cc3ccccc3)C(CCO)C2)c1 (centres undefined) | i | x | 0.04 | -9
Cc1ccc(-n2c(=O)[nH]cc(C(=O)Nc3ccc4c(c3)OCCO4)c2=O)cc1C | i | 86* | -0.14 | 1
Cc1nc2cc(NC(=O)Nc3ccc(Br)cc3)ccc2o1 | i | x | -1.2 | -3
Cc1ccc(C2C(=O)N(C3CCC(C)CC3)CC(=O)N2C2CCCC2)cc1 (centres undefined) | i | 68* | x | -1
O=S(=O)(c1cccc(F)c1)N1CCN(C(=S)NCc2ccccc2)CC1 | i | -59 | 1.3 | -4
Clc1ccc(-c2ccc(CNCC3CCCO3)o2)cc1 (centres undefined) | i | x | -0.89 | x
CCOC(=O)Nc1ccc2c(c1)N(C(=O)CCN1CCN(CCO)CC1)c1ccccc1S2 | i | 89* | x | x
CC1=NN(c2ccccc2)C(=O)C1N=Nc1ccc(C)cc1 (centres undefined) | i | -44 | -0.16 | -5
CC(=O)c1ccc(S(=O)(=O)Nc2cccc(-c3ccc4nncn4n3)c2)cc1 | i | x | 0.42 | 0
Brc1ccc(-c2cn3ccccc3n2)s1 | i | 86* | -0.35 | 0
COc1ccc(Cl)cc1S(=O)(=O)N1CCN(c2ccc(F)cc2)CC1 | i | 19 | 0.2 | 0
CCOC(=O)C1CCC(CNCc2ccccc2C)CC1 (centres undefined) | i | x | 0.73 | 9.8*
Cc1c2oc3c(C)ccc(C(=O)N[C@@H]4C(=O)N[C@H](C(C)C)C(=O)N5CCC[C@H]5C(=O)N(C)CC(=O)N(C)[C@@H](C(C)C)C(=O)O[C@@H]4C)c3nc-2c(C(=O)N[C@@H]2C(=O)N[C@H](C(C)C)C(=O)N3CCC[C@H]3C(=O)N(C)CC(=O)N(C)[C@@H](C(C)C)C(=O)O[C@@H]2C)c(N)c1=O | i | x | x | x
CCCCOc1ccc(CCC(=O)N/N=C/c2ccco2)cc1 | i | x | 0.18 | x
COCCNC(=O)Cc1ccc(F)cc1 | i | 36 | 3* | -3
SMILES | HSV augment | Insulin prom inh | Ins promoter up | Efa HMGR inh
C=CCc1c(C)[nH]c2ccc(C)cc2c1=O | i | 13 | 0.55 | 1
COc1cc(CC(NC(C)=O)C(=O)NC2CCN(C(=O)C3CC3)CC2)cc(OC)c1 (centres undefined) | i | x | 0.06 | 9.6*
COc1cc(/C=C2/SC(=S)N(C)C2=O)ccc1OC(=O)c1ccco1 | u | x | 0 | 4
Cc1ccc(NC(=O)C2CC(=O)n3c(nc4ccccc43)N2)cc1C (centres undefined) | i | x | 0.46 | x
CCN(CC)S(=O)(=O)c1cc(C(=O)n2cccn2)c(Cl)cc1Cl | i | -200 | 1.1 | 2
CCC(=NC(C)c1ccccc1)c1c(O)n(C)c(=O)n(C)c1=O (centres undefined) | i | 81* | -6.4 | -1
CCO[C@@H]1OC(C(=O)Nc2ccccc2)=C[C@H](c2ccc(C(F)(F)F)cc2)[C@H]1CCCO | i | x | -3 | 12*
CCCOP(=O)(OCCC)c1nc(-c2ccccc2)oc1NCc1ccccc1 | i | 0 | -1.2 | 17*
CC(=O)Nc1ccc2c(c1)OCO2 | i | 36 | -0.17 | 0
Cc1ccc(OCC(=O)N2CCN(C(=O)c3ccco3)CC2)cc1 | i | x | 0.41 | 2
COc1cc2cc(C)c3nnc(SCC(=O)Nc4cc(C)on4)n3c2cc1OC | i | x | 6* | -6
Cn1c(C(=O)N2CCC(C(=O)N3CCN(Cc4ccc5c(c4)OCO5)CC3)CC2)cc2sccc21 | i | 50 | 4.7* | -12
COc1cccc(NC(=O)CSc2nc3c(c(=O)n2C)SC(C)C3)c1 (centres undefined) | i | 0 | -0.01 | 0
COc1ccccc1C(=O)NNC(=O)c1nn(Cc2ccccc2)c(=O)c2ccccc12 | i | 80* | -1 | -4
COc1cc(/C=N/c2oc(-c3ccccc3)cc2C#N)ccc1O | i | -8 | 0.76 | 10*
CC(C)NC(=O)NS(=O)(=O)c1cnccc1N1CCCCC1 | i | -69 | x | -1
Cc1ccc(NC(=O)COC(=O)[C@H](C)N2C(=O)C3CC=CCC3C2=O)cc1S(=O)(=O)N(C)C (some centres undefined) | i | -17 | -0.05 | -8
CCN(c1ccccc1)S(=O)(=O)c1ccc(Cl)c(C(=O)N(CC2CCCO2)C2CCS(=O)(=O)C2)c1 (centres undefined) | i | x | -1.2 | 0
CN(C(=O)Nc1cccc(C(F)(F)F)c1)C1CCCCC1 | i | x | 0.66 | x
CCOC(=O)C1(C)C=C(Nc2ccc(C)cc2)C(=O)N1c1ccc(C)cc1 (centres undefined) | i | 70* | -0.06 | -2
C#CCOC(=O)Nc1ccc(=O)n(Cc2c(Cl)cccc2Cl)c1 | i | -229 | x | -4
COc1cccc(NC(=O)CN2CCSc3ccccc32)c1 | i | x | -0.49 | -6
Cc1ccc2nc(-c3sc4nc(C)ccc4c3N)[nH]c2c1 | i | -452 | x | 26*
CCCCNS(=O)(=O)c1ccc(NS(=O)(=O)c2c(C)cc(C)cc2C)cc1 | i | 3 | -0.05 | -4
CC(=O)N1CCN(C(=O)c2cc(C)nc3ccccc23)CC1 | i | 71* | -0.05 | -3
SMILES | HSV augment | Insulin prom inh | Ins promoter up | Efa HMGR inh
N#Cc1c(NC(=O)CSc2ncn[nH]2)sc2c1CCCCC2 | i | -12 | x | 2
CCOc1ccc(CN2CCN(Cc3cc4ccccc4[nH]3)CC2CCO)cc1 (centres undefined) | i | -38 | 2.2 | 14*
O=C(O)c1ccccc1-c1ccccc1C(=O)Nc1cccc(O)c1 | i | x | 0.44 | -9
CCCC(=O)Nc1nnc(COC)s1 | i | 89* | 0.35 | 0
CCOC(=O)c1cnn(-c2cc(C)nc3c(-c4ccccc4)cnn23)c1N | i | -17 | 3.6* | -2
S=C(Nc1ccc2cn[nH]c2c1)Nc1ccc(Cl)cc1Cl | i | -15 | x | 8
CCCN1CC=C2C(C#N)=C(N)C(C#N)(C#N)C(c3cccc(OC)c3OC)C2C1 (centres undefined) | u | -212 | x | -5
COc1c(S(=O)(=O)N2CCN(c3ccc(F)cc3)CC2)ccc(Cl)c1Cl | i | 74* | -0.89 | 4
COc1ccc2c(=O)c3c(=O)n(-c4ccc(C)cc4)c(-c4ccccc4)nc3oc2c1 | i | x | -1 | x
COc1ccc(N)cc1-n1cnnn1 | i | x | -0.48 | -3
CCCS(=O)(=O)N1CCC(C(=O)N2CCOCC2)CC1 | i | x | 4* | -3
CC(=O)NC1C(=O)N=C(SCC(=O)Nc2sc3c(c2C#N)CCCCCC3)NC1=O (centres undefined) | i | 14 | -0.39 | 9.8*

Screening results: PubChem BioAssay, several laboratories
